From PubChem BioAssay
The list is not random: actives were taken first. Their share in the collection is about 8.1%.
ClpP mod = qHTS Assay for Activators of ClpP. AID 651965, 2013. purified B. subtilis ClpP, FRET peptide cleavage, 20 min. ATP-dependent Clp protease proteolytic subunit (Bacillus subtilis (strain 168)), P80244. 340,000 compounds, 1.9% hits. Potency, µM (top dose mostly 57.5 µM), without a hit: at the top dose activity change, negative = active; active means well fitted falling curve with a large enough effect; inconclusive means small, poorly fitted or top-dose-only effect; inactive means no such curve, though single readings can be large or run the other way; further: the source files actives as falling curves though it sought activators and does not explain the sign; nearly all actives have a fitted effect of over 65% in size
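ClpP 10 microg/mL final, pH 8 Tris/KCl buffer with BSA, glycerol, Tween-20; compound pinned in; FRET-FV substrate; RT 20 min; Ex320/Em430; ΔFRET vs ADEP 5.8 microM, DMSO, no enzyme.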
Gal4-VP16 FLuc = counter-screen for ROR gamma inhibitors: Gal4-VP16 reporter; AID 2546; Drosophila S2 Gal4-VP16 UAS-luciferase, luminescence, 20 h; Potency, µM (highest dose often 53.6 µM), for inactives: at the top dose activity, negative = inhibition, hits mostly inhibitors; 310,000 compounds, 3.5% hits;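 further: Gal4-VP16 expression switched on by copper sulfate through the metallothionein promoter; on the % scale 0 is the no-effect control and ±100 the full control effect; nearly all actives have a fitted effect of over 50% in size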
Sfp inh = inhibitors of Bacillus subtilis Sfp phosphopantetheinyl transferase; Potency, µM, inactives show largest response in the series, negative = inhibition, hits mostly inhibitors; Biochemical Sfp PPTase activity, qHTS; Q9F4F7; 310,000 compounds, 3.5% hits; AID 1490;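 further: the enzyme is Sfp with the accession as filed and its product quenches rhodamine fluorescence; 0% = enzyme reaction without inhibitor and -100% = no enzyme wells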
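With Hepes-Na pH 7.6 buffer containing 10 mM MgCl2, Sfp (15 nM) modified BHQ-2-YbbR (12.5 uM) using rhodamine-CoA (5 uM). Two reads 30 minutes apart at 525/598 nm yielded each well's rate.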
Epigenetic reg = derepresses silenced GFP reporter in murine cells; murine LDR cells, GFP reporter derepression, 30 h; Potency, µM (highest dose often 53.9 µM), inactives show top-dose GFP activation, usual class: activators; 280,000 compounds, 0.2% hits; AID 1865; further: % of control where 0% means no effect; nearly all actives have a fitted effect of over 60% in size
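Readout is the number of GFP-expressing murine LDR cells, counted by cytometry following washing. Cells were treated with compound for 30 h at 37 C; the stably integrated CMV-GFP locus is normally silent.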
PINK1 expr mod = changes PINK1 expression. PINK1 immunofluorescence, high-content cytometry, 24 h. Potency, µM (top dose mostly 76.6 µM), without a hit: at the highest dose activation (PINK1 increase), usual class: activators. 410,000 compounds, 0.2% hits; active means well fitted activation curve with a large enough effect; inconclusive means small, poorly fitted or top-dose-only effect; cell line not stated here; further: % of control where 0% means no effect; nearly all actives have a fitted effect of over 65% in size
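Stable cell line, 250 cells/well, 12 h attachment; compounds pinned at 5 concentrations, 24 h; CCCP control. Fixed with nuclear dye, primary antibodies 12 h at 10 degrees C, secondary plus cell stain; laser-scanning cytometer read.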
RORg inh = blocks mouse ROR gamma transcriptional activity; Drosophila S2 Gal4-RORgamma UAS-luciferase reporter, 20 h; Potency, µM (doses to about 53.6 µM), without a hit: top-dose activity change, negative = inhibition, most hits filed as inhibitors; 310,000 compounds, 5.4% hits; further: on the % scale 0 is the no-effect control and ±100 the full control effect; nearly all actives have a fitted effect of over 60% in size
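Luciferase reporter read in Schneider cells carrying Gal4-RORγ (mouse) and UAS-Photinus luciferase; cells given compound 1 h before 700 uM copper sulfate induction, then incubated 20 h at ambient temperature.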
* marks the source's active call; other numbers are inactive results; u = inconclusive; x = no result given; [ ] = dose if it differs, or a comment. Unless noted, the call rests on the fitted dose curve; in most records, active means well fitted curve in the direction sought with a large enough effect; inconclusive means small, poorly fitted or top-dose-only effect, or another doubt; inactive means no such curve, though single readings can be large; an effect the other way counts as inactive or inconclusive. Potency means the concentration at half of the fitted maximal effect.

SMILES | ClpP mod | Gal4-VP16 FLuc | Sfp inh | Epigenetic reg | PINK1 expr mod | RORg inh
CCOc1ccccc1C(=O)Nc1ccc2nc3c(c(Nc4ccc(OC)c(OC)c4)c2c1)CCCC3 | -2% | x | x | 1% | 7% | x
S=C(NCc1cccc(Cl)c1)NC1CCCCC1 | -2% | 14µM* | 19% | -2% | 2% | 2.8µM*
Cc1ncc2c(c1CNC(=O)c1ccc3c(c1)OCO3)CCN(C(=O)c1scc3c1CCCC3)C2 | x | x | x | x | -1% | x
O=C(O)c1cc(S(=O)(=O)Nc2cccc(F)c2)ccc1Cl | x | x | x | 2% | x | x
COc1cc(/C=C(\C#N)c2nc3ccc(C)cc3[nH]2)ccc1OCc1ccc(C)cc1 | -2% | x | x | 5.6µM* | 8% | x
CN1c2ccccc2C(C)(C)[C@]12C=Cc1cc(O)ccc1O2 | -5% | 16µM* | -15% | 7% | u | -130%
COc1cc(OC)cc(C(=O)NC(=S)Nc2cccnc2)c1 | -2% | -19% | 3% | -1% | 0% | 24%
Cc1ccc(CC2CC(=O)N(Cc3ccco3)C2=O)cc1 (stereo not drawn) | 0% | -7% | 35µM* | -6% | -1% | 0%
Cc1cc(N/N=C/c2ccccc2[N+](=O)[O-])nc(-n2nc(C)cc2C)n1 | -3% | 0.89µM* | 6% | 8% | 0% | u
COc1ccccc1NC(=S)N(C(C)C)C(C)c1ccccn1 (stereo not drawn) | -22% | -4%[10 µM] | 1% | 0% | 3% | 13µM*
CCCCN1CCC2C=CCC(C(=O)O)C2C1=O (stereo not drawn) | x | -3% | 7% | x | x | u
COc1ccc(-c2n[nH]c(=S)n2-c2ccc(C)cc2)cc1OC | x | u | u | x | -1% | 16µM*
COc1cccc(C2(CC(=O)N3CCCOc4c(cccc4OC)C3)CC(=O)N(C)C2=O)c1 (stereo not drawn) | x | x | x | x | -1% | x
Cc1n[nH]c(=S)n1/N=C/c1ccccc1 | -22% | u | 4% | -1% | 5% | u
CCc1ccc2oc(C(=O)Nc3cc(C)ccc3C)cc(=O)c2c1 | 0% | x | x | 1% | 5% | x
Cc1ccc2cn[nH]c2c1NC(=S)NC(=O)c1ccccc1 | -1% | -4% | 5% | -1% | -5% | u
Cc1ccccc1OCC(=O)NNC=O | x | -1% | 21% | -3% | 0% | -12%
COC(=O)c1ccccc1NC(=O)NCc1ccco1 | 28µM* | x | 13% | 0% | -3%[38.3 µM] | 38%[0.365 µM]
CCCCN(CC)S(=O)(=O)c1ccc(C(=O)N(CCCN(C)C)c2nc3cc(C)cc(C)c3s2)cc1 | x | u | 50µM* | 12% | 3% | 11µM*
CN(C(=O)NCc1noc2ccccc12)c1cccc(Cl)c1 | 121% | x | x | 1% | -1% | x
N#Cc1c(N2CCCC2)nc(N)c2c(N)nc(N3CCCC3)cc12 | 7.9µM* | -6% | -14% | -8% | u | 8.9µM*
Cc1c(C(=O)Nc2ccc(F)cc2)nnn1-c1cccc(C(F)(F)F)c1 | x | 16µM* | -18% | -3% | 2% | u
CC1CCN(C2(O)C(=O)Nc3ccc(Cl)cc32)CC1 (stereo not drawn) | 13µM* | -13% | 8% | x | 1% | 23%[1.91 µM]
O=C(Nc1ccc(Cl)cc1)[C@@H]1[C@@H]2C(=O)N(c3ccc4ccccc4c3)C(=O)[C@@H]2[C@H]2C=CC=NN21 | -2% | 5% | 40µM* | 6% | 0% | -15%
CC(C)OCCCn1c(=S)[nH]c2cc3c(cc2c1=O)OCO3 | 0% | 6.3µM* | 6% | 0% | 1% | 4µM*
SMILES | ClpP mod | Gal4-VP16 FLuc | Sfp inh | Epigenetic reg | PINK1 expr mod | RORg inh
CC(=O)Nc1ccc(/C=N/Nc2nncc3ccccc23)cc1 | 0% | -17% | 89µM* | x | 16% | -18%
O=C(O)C1C2CCC(CC2)C1C(=O)N1CCN(Cc2ccc(F)cc2)CC1 (stereo not drawn) | -1% | -10% | 35µM* | x | -2% | -1%
CC(C)N=C1NN=C(c2ccc(Cl)c(Cl)c2)CS1 | x | u | 0% | 4% | 0% | 10µM*
Cc1nn(C)c(C(=O)NNC(=S)Nc2ccc(F)cc2)c1[N+](=O)[O-] | 1% | u | 20% | 1% | 2%[38.3 µM] | 7.9µM*
Cc1ncc2c(c1CNC(=O)/C=C/c1cccs1)CCN(C(=O)c1noc3c1CCCC3)C2 | x | x | x | x | 1% | x
Cc1cc(NC(=O)CSc2nnc(-c3ccccc3)n2Cc2ccco2)no1 | 2% | 5% | -17% | 0% | 0% | u
Cc1cc(NC(=O)COC(=O)c2oc3c(ccc4ccccc43)c2C)no1 | u | 11µM* | -9% | 2% | 10% | u
COc1ccc(S(=O)(=O)N(CC(=O)NCCSc2ccccc2)c2ccc(Cl)cc2)cc1 | -16% | x | x | -1% | 3% | x
Cc1cc(C)n(-c2nc3cc(Cl)ccc3nc2Nc2ccc(CC(=O)O)cc2)n1 | 3% | x | x | -1% | 2% | x
O=C(CN1CCCC1)Nc1ccc(Br)cc1 | 2% | 8% | 50µM* | -8% | 1% | -1%
Cc1ccc(O)c(NC(=S)NC(=O)CC(C)C)c1 | -3% | u | -8% | -1% | -2% | u
CCCn1c(NCc2cc(OC)ccc2OC)nc2ccccc21 | 2% | 11µM* | 5% | -1% | -3% | 5µM*
Cc1ccc(-c2nnc(Nc3cccc(O)c3)c3ccccc23)cc1S(=O)(=O)N1CCCCC1 | -14% | x | x | -1% | 0% | x
CCc1sc(Nc2cccc(Cl)c2)nc1-c1cc2cccc(OC)c2oc1=O | 0% | x | x | -1% | 3% | x
COCCNC(=S)Nc1ccc(Cl)c(Cl)c1 | 1% | u | 18% | -1% | 3% | 10µM*
COc1cccc(N2CCN(C(=O)c3c4c(nc5ccccc35)C(=O)N(C3CCCCC3)C4)CC2)c1 | -1% | x | x | 0% | 1% | x
Cc1ccc(C23CC4CC(CC(C(=O)N5CCN(C)CC5)(C4)C2)C3)cc1 | 0% | 0% | 6% | -1% | 0% | -2%
Fc1ccccc1CNc1cc(Cl)cc(Cl)c1 | -2% | -19% | 5% | 4% | 6%[38.3 µM] | u
CSc1cccc(NC(=S)N2CCC(N(C)C3CCCCC3)CC2)c1 | x | 7% | -17% | 0% | -2% | -14%
NC(=O)c1cccc(-c2ccnc3c2CC(C(=O)NCCc2ccccc2)O3)c1 (stereo not drawn) | -7% | x | x | x | 12% | x
COc1ccc(OC)c(C2CC(=O)N3CN(c4cccc(Cl)c4C)CSC3=C2C#N)c1 (stereo not drawn) | -5% | 2% | 3.5µM* | 0% | 0% | u
